The list is not random: actives were taken first. Their share in the collection is about 7.4%.
M1 antagonist = blocks the rat M1 muscarinic receptor response to acetylcholine | B-score at 10 µM | P08482 | CHO-M1 cells, Fluo-4 calcium, ACh EC80 antagonist mode; hits give low values | hit rate 3.4% among 64,000;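 active = calcium fluorescence response, raw or row-and-column corrected B-score, differing from the plate sample mean either way at a set confidence level, mostly lower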
FXIIa mix inh = blocks human factor XIIa in pooled compound mixtures; purified FXIIa, fluorogenic substrate; hit rate 0.2% among 62,000; inhibition, % at 5 µM; P00748; AID 684;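 note: 0% = enzyme without compound and 100% = no enzyme blank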
DAT uptake mod = human DAT dopamine uptake with cocaine, either direction. B-score at 10 µM. Q01959. AID 449768. LLC-PK1 hDAT cells, [14C]-dopamine uptake with cocaine IC80; actives deviate in either direction. hit rate 1.3% among 110,000;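 active = Z score or B-score, a plate-position-corrected score, falls beyond the plate's 99.7% confidence bounds, in either direction; inactive = both scores lie inside the 99.7% bounds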;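 note: scored against the spread of the other compound wells on the same plate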
FXIa inh mix = blocks human factor XIa in pooled compound mixtures. P03951. AID 680. inhibition, % at 5 µM. purified FXIa, fluorogenic substrate. hit rate 0.19% among 62,000;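 note: each value is inhibition by a whole ten-compound pool holding the compound; 0% = enzyme with no mixture and 100% = wells lacking enzyme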
Target sequence (P03951 19-387 limits assumed): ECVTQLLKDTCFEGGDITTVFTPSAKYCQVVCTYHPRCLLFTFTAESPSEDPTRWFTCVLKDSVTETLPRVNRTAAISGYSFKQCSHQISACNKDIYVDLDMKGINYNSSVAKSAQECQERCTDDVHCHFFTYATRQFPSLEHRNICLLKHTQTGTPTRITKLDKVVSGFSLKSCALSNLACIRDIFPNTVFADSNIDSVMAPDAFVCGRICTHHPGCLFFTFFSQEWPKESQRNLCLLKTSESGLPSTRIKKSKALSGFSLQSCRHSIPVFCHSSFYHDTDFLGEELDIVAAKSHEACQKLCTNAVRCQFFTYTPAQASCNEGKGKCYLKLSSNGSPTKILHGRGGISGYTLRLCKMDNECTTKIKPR
Target sequence (P03951 388-625 limits assumed): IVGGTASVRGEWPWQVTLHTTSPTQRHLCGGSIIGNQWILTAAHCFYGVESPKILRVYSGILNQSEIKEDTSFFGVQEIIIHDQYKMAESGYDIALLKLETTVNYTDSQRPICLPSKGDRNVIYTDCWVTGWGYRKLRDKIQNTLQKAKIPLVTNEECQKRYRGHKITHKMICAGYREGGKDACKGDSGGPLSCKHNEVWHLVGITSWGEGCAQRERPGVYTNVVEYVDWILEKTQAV
M1 agonist = agonists of M1 muscarinic receptor. hit rate 3% among 64,000. CHO-M1 cells, Fluo-4 calcium fluorescence, agonist mode; hits give high values. AID 626. B-score at 10 µM;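 active = fluorescence rise, raw or as B-score row- and column-corrected plate score, outside the 99.7% band of its plate's samples, either direction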
D1 allo mod = allosterically modulates the human D1 dopamine receptor | P21728 | HEK293 D1, CRE-luciferase, dopamine EC30 potentiation; actives deviate in either direction | B-score at 10 µM | hit rate 5.9% among 58,000;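 active = luminescence count or its row- and column-corrected plate score outside the 99.7% band of the plate's sample wells, on either side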
M1 agonist conf = rat M1 muscarinic agonism, confirmation; hit rate 19% among 1,700; shares compounds with M1 agonist; CHO-M1 cells, Fluo-4 calcium fluorescence, agonist mode; actives lie on both sides; fluorescence change (max-min) at 10 µM;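 active = fluorescence change differs from the solvent-only DMSO control mean at a set confidence level in both duplicate runs; inconclusive = differs from solvent-only control mean in just one of two runs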;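 note: an EC20 dose of acetylcholine follows compound addition during the same imaging run; raw fluorescence intensity difference in instrument units with no normalization to controls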
M4 agonist ctr = counter-screen for M1 agonists: activity at rat M4 receptor | shares compounds with M1 agonist | CHO M4/Gqi5 cells, Fluo-4 calcium fluorescence, agonist mode; actives lie on both sides | fluorescence change (max-min) at 10 µM | hit rate 9% among 1,700 | AID 1741;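 active = fluorescence change differing from the plate's solvent-only control wells at 99.7% confidence in both duplicates, whether higher or lower; inconclusive = differs from solvent controls in only one of two duplicates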
* = called active by the depositor; ? = inconclusive; / = not tested or not shown. Cut-off read from the data, not from the text of the source, unless noted: active = inhibition above about 20% (passing the limit was not always enough); inactive = the rest.

SMILES	M1 antagonist	FXIIa mix inh	DAT uptake mod	FXIa inh mix	M1 agonist	D1 allo mod	M1 agonist conf	M4 agonist ctr
O=C1c2ccccc2C(=O)N1CCc1nc2ccccc2c(=O)n1Cc1ccco1	-1.4	2	0.31	-24	9.4*	-0.47	-14	-14
Cc1cc(-n2c(C)cc(C(=O)CSc3ncnc4ccccc34)c2C)no1	-1.4	2	2.1	-2	7*	-3.2*	-5.4	?
CN1CCC(=O)N([C@H](CSc2ccc(Br)cc2)Cc2ccccc2)CC1	/	/	1	/	/	/	/	/
O=C(c1ccco1)N1CCN(C(=O)C(Sc2ccccc2)c2ccccc2)CC1 (configuration not stated)	-0.64	5	-0.57	4	3.8*	0.28	?	-74
COc1[nH]c(/N=C/c2ccccc2)c(C#N)c1C#N	-0.39	-1	0.53	-2	10*	-1.1	?	39
COc1ccc(-c2ccc(-c3noc(C4CCCCC4)n3)c(OC)n2)cc1	-1.1	8	-0.41	1	3.9*	0.18	-11	?
COc1ccc(N=C2S/C(=C\c3ccc(C)o3)C(=O)N2CC(C)C)cc1	/	/	-0.53	/	/	/	/	/
CCOc1ccc(C2=[N+]([O-])C(C)(C)N(O)C2(C)C)cc1	2.7*	-2	0.2	-4	3.6*	-0.2	-20	?
Cc1cccc(N2CCN(C(=O)CCn3c(=S)[nH]c4cc5c(cc4c3=O)OCO5)CC2C)c1 (configuration not stated)	-0.17	45*	1.2	5	2.5*	0.37	-6.2	-24
Cc1ccccc1-n1c(SC/C(O)=C(\C#N)c2nc3ccccc3[nH]2)nnc1-c1ccncc1	-0.047	-10	1.5	-4	3.9*	0.76	4.6	-4.6
COc1cccc(C=Nc2cc(C)on2)c1O	0.11	2	-1	4	0.0042	0.21	/	/
O=C(Cn1nc(-c2ccccc2)ccc1=O)NCC1CCCO1 (configuration not stated)	/	/	-0.83	/	/	/	/	/
CCN=C(NCC)SC1CC(=O)N(c2cccc(OCC)c2)C1=O (configuration not stated)	-2.6*	-5	-0.49	7	14*	-0.91	-3.6	-22
C=CCOc1ccccc1/C=N/O	-0.66	4	-1.1	-1	0.66	-0.68	/	/
CN/C=C1\C(=O)C(C)(C)Oc2ccc3ccc(=O)oc3c21	0.078	2	0.026	13	1.5	1.3	/	/
O=C(Nc1ccc(O)cc1)c1cc2n(n1)C(C(F)(F)F)CC(c1ccco1)N2 (configuration not stated)	0.38	9	0.32	-2	-2.3*	-0.023	-10	-52
COC(=O)[C@@]1(Cc2ccc(OC)cc2)[C@@H]2C(=CC(=O)[C@H]2CC(=O)C(=O)N2CCCC2)CN1C(=O)c1ccccc1	/	/	0.31	/	/	/	/	/
O=C(c1ccco1)N1CCN(c2ncnc3c2oc2ccccc23)CC1	-1.3	4	0.83	8	14*	/	-13	-26
Cc1ccc(S(=O)(=O)N2CCCC(C(=O)NCC3COCCO3)C2)cc1 (configuration not stated)	-0.43	-4	-1.4	4	-0.011	0.22	/	/
Cc1nnc(N2C(=O)c3oc4ccccc4c(=O)c3C2c2ccco2)s1 (configuration not stated)	-0.25	10	-0.037	4	3*	-0.79	?	-44
C/C(Cl)=C/Cn1c(SCCN2CCOCC2)nc2c1c(=O)[nH]c(=O)n2C	-0.48	-17	1.6	4	-0.13	1.1	/	/
CC(C)OCCCn1c(=NC(=O)c2ccncc2)c(C#N)cc2c(=O)n3ccccc3nc21	-1.6	7	-1.2	-30	25*	0.34	219*	?
CCn1c(C)nc2cc(S(=O)(=O)C(F)(F)C(F)C(F)(F)F)ccc21 (configuration not stated)	-1.9	-19	-0.29	0	4.7*	-0.8	-7.4	?
CC1CN(c2nc3ccccc3nc2C(C#N)C(=O)OC2CCCCC2)CC(C)O1 (configuration not stated)	-0.11	3	0.063	9	38*	0.01	?	-35
COc1cccc(N2CCN(c3ncnc4c3cnn4-c3ccc(C)cc3C)CC2)c1	-1.2	3	1.1	3	9.7*	-7.4*	-12	-31
SMILES	M1 antagonist	FXIIa mix inh	DAT uptake mod	FXIa inh mix	M1 agonist	D1 allo mod	M1 agonist conf	M4 agonist ctr
O=C(OCn1nnc2ccccc2c1=O)C1COc2ccccc2O1 (configuration not stated)	-0.63	-17	-0.76	0	-0.62	0.011	/	/
O=S(=O)(NCCc1cn2ccccc2n1)c1cccs1	-1	-13	-0.00076	5	0.81	0.36	/	/
COc1ccc(S(=O)(=O)Nc2ccc3c(c2)OCO3)cc1C(=O)O	1	8	1.2	7	0.72	-0.34	/	/
Cc1cc(C(=O)COC(=O)c2n[nH]c3ccccc23)c(C)n1C	-0.11	2	0.2	-31	-0.94	/	/	/
Cc1cc(C)nc(SCC(=O)NCc2ccco2)n1	0.2	-17	-0.8	0	2.4*	-0.11	-22*	-61
CCCCCOC(=O)c1ccccc1C(=O)O	-0.33	-15	-1.2	9	3*	-0.097	-9.3	?
Cc1cc(O)c2c(c1)C(=O)c1cccc(O)c1C2=O	/	/	-1.2	/	/	/	/	/
CS(=O)(=O)N1CC(C(=O)NN)Oc2ccc(Cl)cc21 (configuration not stated)	/	/	0.5	/	/	/	/	/
Cc1cccc2cc(CN(Cc3ccc(F)cc3)C(=O)N(C)C)c3nnnn3c12	-2.1	8	-1.2	4	6.2*	-0.58	?	-21
CN(C)/C=c1\sc2c(C#N)cc(C(=O)c3ccc(Br)cc3)n2c1=O	0.23	3	-0.9	16	75*	1.2	278*	714*
CCOC(=O)c1cc(-c2ccc(/C=N\n3cnnc3)o2)ccc1Cl	-0.34	14	-0.13	1	4.9*	0.31	-27*	-42
CCc1nnc(NC(=O)CSc2nnc(COc3ccccc3C)o2)s1	-0.26	1	-0.15	1	0.29	0.15	/	/
CCOc1cc(C(=O)Nc2ccccc2N2CCN(S(C)(=O)=O)CC2)cc(OCC)c1OCC	-0.43	-5	1.2	9	1.8*	-0.19	-20	-34
CC(C)n1nnnc1SCC(=O)NNC(=O)C1CCCCC1	/	/	0.34	/	/	/	/	/
COc1ccc(C2=C(C)CC(C)(C)NC2=O)cc1OC	-0.12	-4	-0.13	5	-0.97	/	/	/
CCCc1cc(N2CCCC(C(=O)Nc3c(OC)cccc3OC)C2)n2ncnc2n1 (configuration not stated)	-0.12	3	1.4	7	0.91	-0.16	/	/
COc1ccccc1Nc1nc(N)nc(CSc2ncccn2)n1	0.69	12	0.77	4	0.47	1.3	/	/
COC(=O)c1c(NC(=O)c2ccccc2)sc(C(=O)c2ccccc2)c1C	/	/	0.17	/	/	/	/	/
Cc1ccc(C(c2sc3ncnn3c2O)N2CC(C)CC(C)C2)cc1 (configuration not stated)	-0.087	2	2	-7	-0.65	1.8	/	/
CCn1c(C(C)NC(C)=O)nc2ccccc21 (configuration not stated)	-0.76	7	0.79	10	0.0062	-0.64	/	/
CCOC(=O)C1=C(C)N=c2s/c(=C\c3cccn3C)c(=O)n2C1c1cccc(OC)c1OC (configuration not stated)	-0.67	2	0.7	3	55*	0.66	3.4	76

Compound activity from PubChem BioAssay.
